We go through nine compounds from PubChem BioAssay.

Several values for one entry are separate records, joined by “and”; a condition that tells them apart may be missing. Equal values may be shown once. Activity calls are given as the source filed them.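 The calls were made as follows, unless noted: active = inhibition at or above 50% relative to wild type and mutant plate controls; inactive = inhibition below 50%.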

The nature of assay [1]: inhibitors of TNFa-induced NFkB p65 translocation, primary screen, imaging, HUVEC, MLSMR starter and 10KST1 sets (AID 438;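 active = inhibition above 20% together with a positive visual image hit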;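 also: compound added about 3h40 before a 20 min TNFalpha stimulation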;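 as to inhibition: signal is the nuclear over cytoplasmic p65 intensity ratio per well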). As to conditions: HUVEC TNFa-induced p65 nuclear translocation; cell count: measured here: nuclei count (cytotoxicity indicator), at 2.08 µM; inhibition: at 2 µM, stronger effect = higher value, 0% TNFa-plus-vehicle, 100% no-TNFa wells.
The nature of assay [2]: reduction of polyQ htt aggregates in cells – imaging, exon1htt(103Q)mCFP cells, high-content imaging, primary screen (AID 483;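 active = visual image review flags a hit and inhibition of aggregation exceeds 20%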;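 also: compound exposure lasted 3 days before fixation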;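 as to nuclei count: percent of the per-plate median nuclei count of sample wells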). As to conditions: exon1htt(103Q)mCFP cell line, aggregate imaging, at 2 µM; inhibition of aggregation: stronger effect = higher value; nuclei count: measured here: cell count, toxicity.
Assay [3] is described as follows: endothelial E-selectin expression blockers – imaging, HUVEC, immunofluorescence, MLSMR starter and 10KST1 sets, primary screen (AID 487;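 active = visually confirmed hit in the image check and inhibition above 20%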;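 as to inhibition: signal is fraction of cell area covered by stained E-selectin grains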;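 as to nuclei count: 100% = median nuclei count of all wells on the same plate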). As to conditions: HUVEC TNFalpha-induced E-selectin immunofluorescence imaging, at 2 µM; inhibition: stronger effect = higher value; nuclei count: measured here: cell number, toxicity.
Assay [4] in a line: Primary imaging screen for DUSP6 inhibitors that restore phospho-Erk in transfected HeLa cells, chemical complementation (AID 609;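 active = compounds giving at least 50% inhibition in the cell-based MKP-3 phosphatase rescue imaging test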;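 as to inhibition: phospho-Erk level distribution per well compared with pooled transfected vehicle control wells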). As to conditions: HeLa MKP-3 transfected, phospho-Erk imaging KS statistic, at 10 µM, cells stimulated with TPA for 15 min.
Assay [5] concerns the target Dual specificity protein phosphatase 6 (Homo sapiens) (UniProt Q16828). Described as above. The following applies: HeLa MKP-3 transfected, phospho-Erk imaging KS statistic; at 10 µM; stronger effect = higher value; cells stimulated with TPA for 15 min.
In assay [6] the target is Voltage-gated potassium channel subunit beta-2 (Rattus norvegicus) (UniProt P62483). Kind of assay: inhibitors of rat Kvbeta2 reductase activity – biochemical, NADPH fluorescence, primary screen (AID 622;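 active = fluorescence slope higher than the sample average by over 3 SD, cut at about -0.22 in these data, passing the limit was not always enough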;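 also: slope of raw intensity against log time taken from 70 to 1610 s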). The following applies: recombinant KvBeta, 4-cyanobenzaldehyde reduction, at 10 µM, stronger effect = higher value.
Chain of Voltage-gated potassium channel subunit beta-2 (Rattus norvegicus) (P62483 whole entry, looked up): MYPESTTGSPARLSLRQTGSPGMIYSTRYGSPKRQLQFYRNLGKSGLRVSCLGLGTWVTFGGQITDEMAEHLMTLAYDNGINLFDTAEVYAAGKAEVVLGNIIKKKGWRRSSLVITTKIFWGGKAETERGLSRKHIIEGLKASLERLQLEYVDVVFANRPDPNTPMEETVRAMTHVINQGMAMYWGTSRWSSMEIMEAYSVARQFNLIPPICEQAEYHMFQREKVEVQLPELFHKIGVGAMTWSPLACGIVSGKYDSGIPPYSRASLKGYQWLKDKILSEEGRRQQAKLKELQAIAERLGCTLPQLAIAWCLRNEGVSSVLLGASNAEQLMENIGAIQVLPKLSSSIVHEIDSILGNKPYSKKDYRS
For assay [7] the target is unchanged. Kind of assay: enhancers of rat Kvbeta2 NADPH turnover – biochemical, NADPH fluorescence, primary screen (AID 623;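 active = NADPH fluorescence slope more negative than the mean of all samples by about 3 SD, 99.7% confidence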;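 also: fluorescence intensity change per second fitted from 20 to 320 s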). The following applies: Recombinant KvBeta, NADPH fluorescence decrease slope, 10 min; at 10 µM; stronger effect = lower value.
In assay [8] the target is Alpha-2C adrenergic receptor (Homo sapiens) (UniProt P18825). Kind of assay: compounds altering alpha2C-coupled GIRK flux – cell-based, HEK293 alpha2C/GIRK1/2, thallium flux, primary screen (AID 624;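 active = fluorescence slope after compound addition differing from the mean of all screened samples at 99.7% confidence, in either direction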;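 also: slope of fluorescence ratio to pre-addition baseline per second over 15 to 24 s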). As to conditions: thallium flux BTC fluorescence, at 10 µM, actives lie on both sides.
Chain of Alpha-2C adrenergic receptor (Homo sapiens) (P18825 whole entry, looked up): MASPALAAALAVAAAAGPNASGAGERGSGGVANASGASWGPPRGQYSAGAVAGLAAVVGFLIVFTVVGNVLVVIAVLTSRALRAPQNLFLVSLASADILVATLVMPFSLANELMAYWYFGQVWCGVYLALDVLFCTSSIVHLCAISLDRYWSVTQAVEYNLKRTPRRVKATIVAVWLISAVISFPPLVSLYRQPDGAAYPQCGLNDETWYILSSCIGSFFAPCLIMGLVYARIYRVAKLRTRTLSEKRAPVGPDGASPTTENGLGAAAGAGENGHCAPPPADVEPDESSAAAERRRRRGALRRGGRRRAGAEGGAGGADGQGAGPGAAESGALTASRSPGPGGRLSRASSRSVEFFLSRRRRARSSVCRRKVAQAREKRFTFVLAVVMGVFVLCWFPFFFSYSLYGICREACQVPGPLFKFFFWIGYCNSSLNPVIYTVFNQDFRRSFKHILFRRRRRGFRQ
The nature of assay [9]: inhibitors of larval lipid processing in zebrafish, primary screen, whole organism, PED6 fluorescence, gall bladder and intestine (AID 686;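 active = a full or partial loss of lipid-probe fluorescence in the fish gall bladder, intestine or both, judged by eye; inactive = no fluorescence loss, or compound toxic to the fish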;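 also: larvae 5 to 7 days old with five fish per well; signal comes from phospholipase A2 cleavage of quenched PED6 carried via bile; overnight exposure to compound and PED6 before scoring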). As to conditions: Zebrafish larvae PED6 lipid processing, fluorescence scoring; screened at 20 µM (by protocol).
Assay [10] is described as follows: loss of swimming-algae plug formation – whole organism, Chlamydomonas reinhardtii, WT vs cilia-less mutant, absorbance, 96-well, primary screen (AID 463189).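 Also: 0% = wild type cc124 cells in DMSO and 100% = ciliumless bld1 mutant cells.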 The following applies: Chlamydomonas reinhardtii gravitaxis, OD600 absorbance, 2 days; at 10 µM; stronger effect = higher value.
Assay [11] in a line: blockers of RIG-like receptor reporter activation – cell-based, Sendai virus stimulus, luciferase, 10K MLSCN set, TLR/RLR signaling modifier project, primary screen (AID 602276;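 active = inhibition at or above 50% at 10 µM; inactive = inhibition below 50%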;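 also: firefly luciferase from ISG56 promoter only with Renilla not read in this screen; 0% = Sendai virus plus DMSO and 100% = medium plus DMSO without virus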). The following applies: HEK293 RL24 IRF3 luciferase reporter, at 10 µM, stronger effect = higher value.
Assay [12] in a line: TLR3 IRF3 reporter activation blockers – cell-based, poly I:C stimulus, luciferase, 10K MLSCN set, primary screen (AID 602277;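 active = inhibition of the reporter signal at or above 50%; inactive = inhibition below 50%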). The following applies: HEK293-TLR3 RL24 IRF3 luciferase reporter, at 10 µM, stronger effect = higher value. (In general: A reporter such as luciferase makes a cellular process visible.)
The mark [13] stands for this setting: measured here: cell density z-score.
[14] abbreviates: measured here: nuclear c-Myc green intensity z-score.
Where [15] appears, read: measured here: nuclear pErk red intensity z-score, stronger effect = higher value.

Chain of Dual specificity protein phosphatase 6 (Homo sapiens) (Q16828 whole entry, looked up): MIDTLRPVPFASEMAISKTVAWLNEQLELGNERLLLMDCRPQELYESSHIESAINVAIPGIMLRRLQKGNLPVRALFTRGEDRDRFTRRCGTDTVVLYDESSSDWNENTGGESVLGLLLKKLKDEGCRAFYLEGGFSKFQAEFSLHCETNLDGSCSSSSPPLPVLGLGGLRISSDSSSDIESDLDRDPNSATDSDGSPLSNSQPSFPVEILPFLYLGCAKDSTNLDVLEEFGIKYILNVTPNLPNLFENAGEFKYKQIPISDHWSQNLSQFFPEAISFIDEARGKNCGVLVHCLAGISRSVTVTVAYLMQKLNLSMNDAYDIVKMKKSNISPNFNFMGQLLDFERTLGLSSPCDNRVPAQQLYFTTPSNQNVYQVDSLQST

As to `C=CCn1c(N)c(C(=O)OC(C)(C)C)c2nc3ccccc3nc21`, the cell count in assay [1] came out at 370. Further, the inhibition – broadly, the change of the read-out against control, counted positive when it falls – in assay [1] is -11.7% (inactive); in assay [3], -104% (inactive); in assay [5], -2.59% (inactive); in assay [10], 12.3% (inactive); in assay [11], 12.2% (inactive); in [12] it was -1.21% (inactive). Besides, the inhibition of aggregation in [2] was -9.4% (inactive). Besides, the nuclei count turned out to be 100% in assay [2] and 124% in [3]. In addition, the z-score was 1.71 in assay [4] (setting [13]), -2 in [4] (setting [14]) and -1.69 in [4] (setting [15]). Also, the fluorescence slope in assay [6] is -0.257 (inactive). For the same compound, in assay [7], the NADPH fluorescence slope was 0.000211 (inactive). Moreover, the slope in [8] is 0.00615 (inactive). The outcome in assay [9] was inactive.
Consider `CC(=O)O[C@]1(C(C)=O)CC[C@H]2[C@@H]3C=C(C)C4=CC(=O)CC[C@]4(C)[C@H]3CC[C@@]21C`, for which the cell count in [1] was 697. The inhibition in assay [1] is -4.5% (inactive); in assay [3], -91% (inactive); in assay [5] it was 7.39% (inactive); in assay [10] it was 1.32% (inactive); in assay [11], 15.7% (inactive); in assay [12] it was 41% (inactive). Also, the inhibition of aggregation in [2] was -13.2% (inactive). The nuclei count in assay [2] was found to be 103%; in assay [3], 125%. The z-score was 0.989 in [4] (setting [13]), -0.815 in assay [4] (setting [14]) and -0.896 in assay [4] (setting [15]). For the same compound, the fluorescence slope in [6] is -0.492 (inactive). In addition, the NADPH fluorescence slope in [7] was -2e-05 (inactive). The slope in [8] was 0.00287 (inactive). The call in [9] was inactive.
For `O=C(O)c1ccc(COc2c(F)c(F)c(F)c(F)c2F)o1`, the cell count in [1] is 492. Also, the inhibition is -12.2% (inactive) in assay [1]; -83.7% (inactive) in assay [3]; -3.5% (inactive) in [5]; -7.74% (inactive) in assay [10]; -5.03% (inactive) in [11]; -6.07% (inactive) in [12]. Also, in assay [2], the inhibition of aggregation is -42.8% (inactive). Also, the nuclei count in [2] came to 99.6%; in [3] it was 129%. The z-score is 0.991 in assay [4] (setting [13]), -1.28 in assay [4] (setting [14]) and -0.83 in assay [4] (setting [15]). Besides, the fluorescence slope in assay [6] is -0.433 (inactive). Also, the NADPH fluorescence slope in [7] is -0.000148 (inactive). The slope in assay [8] was 0.00486 (inactive). The call in assay [9] was inactive.
For the compound `Cn1cnc2c1c(=O)[nH]c(=O)n2C`, the cell count in assay [1] stood at 544. Further, the inhibition in assay [1] is -10.8% (inactive); in assay [3] it was -30.6% (inactive); in [5], -6.41% (inactive); in [10] it was 8.14% (inactive) and 20.9% (inactive); in assay [11], 13.1% (inactive); in [12], 16.1% (inactive). The inhibition of aggregation in assay [2] is -16.4% (inactive). Moreover, the values for the nuclei count in assay [2] and in assay [3] were 97% and 124%, respectively. For the same compound, the z-score is -0.137 in [4] (setting [13]), -0.093 in assay [4] (setting [14]) and 1.06 in [4] (setting [15]). For the same compound, in [6], the fluorescence slope is -0.513 (inactive). Also, the NADPH fluorescence slope in [7] is 1.2e-05 (inactive). In assay [8], the slope is 0.00542 (inactive). Further, in [9], the call was inactive.
As to `O=C(O)CCN(CCC(=O)O)c1nnc(SCc2ccccc2)s1`, in assay [1], the cell count was found to be 428. Further, the inhibition in [1] is 4% (inactive); in assay [3] it was -187% (inactive); in assay [5], -3.98% (inactive); in assay [10], -1.99% (inactive); in assay [11], 18.7% (inactive); in assay [12] it was 25.8% (inactive). Moreover, the inhibition of aggregation in assay [2] was -9.5% (inactive). In addition, the figures for the nuclei count in assay [2] and in assay [3] were 108% and 136%, respectively. The z-score in assay [4] (setting [13]) was 0.906; in assay [4] (setting [14]), -0.398; in [4] (setting [15]), -0.408. Moreover, the fluorescence slope in [6] is -0.393 (inactive). Besides, the NADPH fluorescence slope in assay [7] is -6e-05 (inactive). Moreover, in assay [8], the slope was 0.0059 (inactive). Moreover, the compound was classed as inactive in assay [9].
With `NS(=O)(=O)c1cc2c(cc1C(F)(F)F)NC(Cc1ccccc1)NS2(=O)=O` (stereo not drawn), the cell count in assay [1] came to 519. For the same compound, the inhibition is -2.8% (inactive) in assay [1]; -18.5% (inactive) in assay [3]; -0.493% (inactive) in [5]; -16.5% (inactive) in assay [10]; 9.6% (inactive) in [11]; 2% (inactive) in [12]. Moreover, the inhibition of aggregation in assay [2] was 18.4% (inactive). Besides, the nuclei count in assay [2] is 75.3%; in [3], 105%. In addition, the z-score was -0.539 in [4] (setting [13]), -0.574 in assay [4] (setting [14]) and 0.0203 in assay [4] (setting [15]). The fluorescence slope in assay [6] was -0.528 (inactive). Besides, the NADPH fluorescence slope in assay [7] is 7.9e-07 (inactive). The slope in assay [8] is 0.00523 (inactive). In assay [9], the call was inactive.
Turning to `Cc1ccc(C2/C(=C(/O)c3cnn(-c4ccccc4)c3C)C(=O)C(=O)N2CCN2CCOCC2)o1` (stereo not drawn), the cell count in [1] came out at 520. For the same compound, the inhibition is -2.8% (inactive) in [1]; -56.6% (inactive) in assay [3]; -10.5% (inactive) in assay [5]; -18.9% (inactive) in [10]; -28.4% (inactive) in assay [11]; -75.5% (inactive) in assay [12]. In assay [2], the inhibition of aggregation was 10.2% (inactive). Besides, the nuclei count in assay [2] was determined as 100%; in assay [3] it was 126%. Also, the figures for the z-score in assay [4] (setting [13]), in [4] (setting [14]) and in [4] (setting [15]) were -0.925, 1.9 and -0.672, respectively. Also, the fluorescence slope in [6] is -0.531 (inactive). Moreover, the NADPH fluorescence slope in assay [7] was -4.5e-05 (inactive). In addition, the slope in [8] is 0.00497 (inactive). In addition, the compound was called inactive in assay [9].
With `O=C(O)CCCCCCC1C(=O)NC(=O)N1CCC(O)C1CCCCC1` (stereo not drawn), the cell count in assay [1] stood at 579. Besides, the inhibition in assay [1] was -9.7% (inactive); in [3], -76.1% (inactive); in assay [5] it was -0.493% (inactive); in assay [10], 1.26% (inactive); in [11], 15.9% (inactive); in assay [12] it was 36.2% (inactive). Further, the inhibition of aggregation in [2] was -6.4% (inactive). For the same compound, the nuclei count in assay [2] stood at 97.8%; in assay [3] it was 116%. Further, the values for the z-score in [4] (setting [13]), in assay [4] (setting [14]) and in [4] (setting [15]) were -0.528, -0.266 and 1.03, respectively. In addition, the fluorescence slope in assay [6] was -0.507 (inactive). The NADPH fluorescence slope in assay [7] is -5.2e-05 (inactive). Also, the slope in assay [8] is 0.00541 (inactive). Also, the compound was called inactive in assay [9].
Regarding `Nc1nc(Cl)nc2c1ncn2[C@H]1C[C@H](O)[C@@H](CO)O1`, the cell count in [1] is 522 and 557. The inhibition in assay [1] is -10.7% (inactive) and -11.5% (inactive); in assay [3], -143% (inactive) and -17% (inactive); in [5], 7.39% (inactive) and -2.46% (inactive); in assay [10], 18.6% (inactive) and -15.6% (inactive); in assay [11], 12.3% (inactive) and 18.7% (inactive); in assay [12], 41.2% (inactive) and 27.6% (inactive). Besides, the inhibition of aggregation in assay [2] was -36.7% (inactive). The nuclei count was 10% in assay [2]; 133% and 106% in [3]. Besides, the z-score in assay [4] (setting [13]) was 1.67 and -3.27; in assay [4] (setting [14]), -1.09 and -0.338; in assay [4] (setting [15]), -0.372 and -0.606. Moreover, the fluorescence slope in [6] is -0.46 (inactive) and -0.431 (inactive). Besides, the NADPH fluorescence slope in assay [7] was -2e-05 (inactive) and -2.2e-05 (inactive). Moreover, in assay [8], the slope was 0.00559 (inactive) and 0.00513 (inactive). Besides, in assay [9], the result was inactive.
